# Test results reported in PubChem BioAssay (Tox21).
# Records with an inconclusive call do not appear. A number with no mark means an inactive call. Activity calls are given as the source filed them. The call rests on the fitted dose curve; in most records, active means well fitted cell-killing curve with a large enough effect in the repeat runs; inconclusive means weak or mixed curves, or effect the other way; inactive means flat fitted curve, though single readings scatter.
# Assay: qHTS RealTime-Glo MT Cell Viability Assay in HepG2 cells - 0 hour (AID 1224889); further: nearly all actives have a fitted effect of over 50% in size
# Conditions: RealTime-Glo luminescence; series mostly up to 76.8 µM; activity change, negative = cytotoxicity: at the top concentration
# Text: U.S. Tox21 Program National Center for Advancing Translational Sciences [NCATS] NIH Chemical Genomics Center [NCGC] U.S. Environmental Protection Agency [EPA] National Institutes of Environmental Health Sciences [NIEHS] National Toxicology Program [NTP] U.S. Food and Drug Administration [FDA] Tox21 Assay Overview: Measure of cell viability is critical in the cell-base assay. Analysis of cell viability is necessary for the characterization of cell responses to cytotoxic drugs and environmental stress. A RealTime-Glo MT Cell Viability Assay to monitor cell viability in real time of continues cell culture during 40 hours of compound treatment was used to screen Tox21 10K library compounds in HepG2 cells. The RealTime-Glo MT Cell Viability Assay is a nonlytic, homogeneous, bioluminescent method to measure cell viability in real time using a simple, plate-based method. The assay involves adding NanoLuc luciferase and a cell-permeant prosubstrate to cells in culture. Viable cells reduce the proprietary prosubstrate to generate a substrate for NanoLuc luciferase. This substrate diffuses from cells into the surrounding culture medium, where it is rapidly used by the NanoLuc Enzyme to produce a luminescent signal. The signal correlates with the number of viable cells, making the assay well suited for cytotoxicity studies.
# Tox21 Assay Protocol Summary: The mixture of HepG2 cell suspension and reagents were dispensed at 600cells/6 ul/well in 1536-well tissue culture treated black solid bottom plates using a Multidrop dispenser. After the assay plates were incubated at a 37 C/5% CO2 incubator for 5 hours, 23 nL of compounds dissolved in DMSO, positive and negative controls was transferred to the assay plate by a pintool work station. The plates were incubated at 37 C for 40 hours. The luminescence intensity were measured at 0h, 8h, 16h, 24h, 32h and 40h time points using ViewLux plate reader during compound treatment.
# On the % scale 0 is the no-effect control and ±100 the full control effect; potency means the concentration at half of the fitted maximal effect.
Structure (SMILES),Potency,"activity change, negative = cytotoxicity"
CC(C)Nc1cccnc1N1CCN(C(=O)c2cc3cc(NS(C)(=O)=O)ccc3[nH]2)CC1,3.38 µM (active),
CCCCN(CCN(CCCC)C(=O)N1CCOCC1)C(=O)N1CCOCC1,,-2.04% [at 35.3 µM]
O=C(OC(=O)c1ccccc1)c1ccccc1,,2.29%
O[C@@H]1CO[C@H]2[C@@H]1OC[C@@H]2O,,6.9% [at 35.3 µM]
C[C@H]1C[C@H](O)c2ccsc2S1(=O)=O,,2.31% [at 35.3 µM]
CC1=C(Br)C(=O)C(Br)=C/C1=C(/c1ccccc1S(=O)(=O)O)c1cc(Br)c(O)c(Br)c1C,16.7 µM (active),
CC(C)COCC(CN(Cc1ccccc1)c1ccccc1)N1CCCC1 (stereo not given),,29.2% [at 35.3 µM]
C=CC(=O)OCC1CC2CC1C1CCC(COC(=O)C=C)C21 (stereo not given),,-6.96%
CC[N+](CC)(CCNC(=O)C(=O)NCC[N+](CC)(CC)Cc1ccccc1Cl)Cc1ccccc1Cl,,-5% [at 35.3 µM]
CCCCCC[C@@H](O)C/C=C\CCCCCCCC(=O)O,,-5.67%
Cc1cccc(O)c1N,,2.56%
O=C(O)CCC(=O)C(=O)O,,-0.557%
Oc1cccc(O)c1O,,-0.881%
CN1C(=O)OC(C)(C)C1=O,,6.23%
C=COCC(C)C,,2.41%
Cc1cccc(N(C)C(=S)Oc2ccc3c(c2)CCC3)c1,,4.36% [at 35.3 µM]
O=C(O)CCCCCCCCCCCBr,,-17.7%
CCOC(=O)OC(C)OC(=O)[C@@H]1N2C(=O)[C@@H](NC(=O)[C@H](N)c3ccccc3)[C@H]2SC1(C)C (stereo not given in full),,-3.23% [at 35.3 µM]
Cc1cc2c(OCC(CNC(C)(C)C)OC(=O)c3ccccc3)cccc2[nH]1 (stereo not given),,10.6% [at 35.3 µM]
C[C@H]1c2cccc(O)c2C(O)=C2C(=O)[C@]3(O)C(O)=C(C(N)=O)C(=O)[C@@H](N(C)C)[C@@H]3[C@@H](O)[C@@H]21,,2.78% [at 35.3 µM]

Structure (SMILES),Potency,"activity change, negative = cytotoxicity"
c1csc(SSc2cccs2)c1,,-3.18%
CCn1cc(C(=O)O)c(=O)c2cc(F)c(N3CCNCC3)cc21,,-1.31% [at 35.3 µM]
CCC(=O)C1CC(C(C)C)CC=C1C (stereo not given),,-2.71%
COC(=O)c1nc(Cl)c(Cl)nc1N,,9.35% [at 35.3 µM]
CN1CCCC(n2nc(Cc3ccc(Cl)cc3)c3ccccc3c2=O)CC1 (stereo not given),,19.8% [at 35.3 µM]
Cc1ccc(Cl)c(Nc2ccccc2C(=O)O)c1Cl,,-3.67% [at 35.3 µM]
CO[C@]1(NC(=O)CSC(F)F)C(=O)N2C(C(=O)O)=C(CSc3nnnn3CCO)CO[C@H]21,,-13.2% [at 35.3 µM]
O=C(/C=C/c1ccc(O)c(O)c1)O[C@@H]1C[C@@](OC(=O)/C=C/c2ccc(O)c(O)c2)(C(=O)O)C[C@@H](O)[C@@H]1O,,5.1% [at 35.3 µM]
Cc1c(C)c2c(c(C)c1OC(=O)CCC(=O)OCCO)CC[C@@](C)(CCC[C@H](C)CCC[C@H](C)CCCC(C)C)O2,,-1.88% [at 35.3 µM]
O=c1[nH]ncc2ccccc12,,2.74%
C=C(C)C(=O)OCCCCCCCCCCCCC,,1.39%
CCCCCC[C@@H](O)C/C=C\CCCCCCCC(=O)OCC(O)CO (stereo not given in full),,-5.49%
CCCC(=O)C(=O)O,,1.36%
O=[N+]([O-])c1cc(C2CCCCC2)c(O)c([N+](=O)[O-])c1,38.8 µM (active),
CC(=O)OCC(=O)NCCCOc1cccc(CN2CCCCC2)c1,,-1.53% [at 35.3 µM]
Oc1c(I)cc(I)c2cccnc12,,5.87% [at 35.3 µM]
Cc1[nH]cnc1CN1CCc2c(c3ccccc3n2C)C1=O,,-4.15% [at 35.3 µM]
CCC1CO1 (stereo not given),,4.39%
CC=C(Cl)Cl,,-2.19%
Nc1cccc2c1CN(C1CCC(=O)NC1=O)C2=O (stereo not given),,-0.12% [at 35.3 µM]
